# Over roughly 33,000 sequences, “E-score (-0.5 to 0.5)” has its median near -0.043; the highest 2% begin near 0.37. The sample holds the highest values, similar sequences and a random draw of the others, so the mix is not that of the screen.
# Target: T1, Upc2 (UniProt Q12151)
# T1 sequence: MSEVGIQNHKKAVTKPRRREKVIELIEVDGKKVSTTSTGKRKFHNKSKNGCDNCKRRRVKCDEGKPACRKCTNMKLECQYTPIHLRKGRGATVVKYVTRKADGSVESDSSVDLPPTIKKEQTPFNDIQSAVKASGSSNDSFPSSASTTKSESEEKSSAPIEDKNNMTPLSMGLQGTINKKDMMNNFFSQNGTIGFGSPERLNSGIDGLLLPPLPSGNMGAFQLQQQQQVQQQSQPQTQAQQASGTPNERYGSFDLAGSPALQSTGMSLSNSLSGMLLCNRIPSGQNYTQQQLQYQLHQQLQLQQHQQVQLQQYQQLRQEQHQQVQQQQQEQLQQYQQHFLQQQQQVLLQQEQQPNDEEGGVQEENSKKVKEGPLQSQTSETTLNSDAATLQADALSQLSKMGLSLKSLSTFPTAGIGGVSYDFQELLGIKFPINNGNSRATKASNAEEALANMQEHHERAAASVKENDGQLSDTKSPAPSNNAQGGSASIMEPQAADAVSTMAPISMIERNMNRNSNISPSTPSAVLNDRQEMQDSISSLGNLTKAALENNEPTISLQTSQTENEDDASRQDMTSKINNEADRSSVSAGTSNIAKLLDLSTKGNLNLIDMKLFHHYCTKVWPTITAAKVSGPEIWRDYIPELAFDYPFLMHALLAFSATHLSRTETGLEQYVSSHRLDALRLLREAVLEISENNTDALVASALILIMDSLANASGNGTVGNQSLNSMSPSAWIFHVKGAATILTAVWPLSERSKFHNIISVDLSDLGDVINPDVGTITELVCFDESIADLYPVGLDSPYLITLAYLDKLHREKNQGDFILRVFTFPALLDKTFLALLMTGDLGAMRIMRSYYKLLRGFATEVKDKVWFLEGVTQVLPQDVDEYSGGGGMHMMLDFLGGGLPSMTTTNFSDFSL
# Experiment: PBM E-score (8-mer binding enrichment) (E-score (-0.5 to 0.5)); higher = stronger / more preferred TF binding
# Settings: protein concentration: 200 nM; construct: GST-full length
# Description: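 Universal 'all 10-mer' protein binding microarrays (Agilent AMADID 015681) probed with GST-tagged S. cerevisiae TFs (full-length or DBD) made by in vitro transcription/translation (PURExpress), about 100-200 nM. Bound TF was detected with fluorescent anti-GST. Each ungapped 8-mer (which stands for itself and its reverse complement) is scored by the PBM enrichment score (E-score), a modified Wilcoxon-Mann-Whitney statistic from -0.5 to +0.5, computed with the Universal PBM Analysis Suite. Scale: above 0.35 generally sequence-specific binding.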
row,Sequence,PBM E-score
1,ACGTTTAA,0.407
2,GCTCTTAA,0.108
3,CCTACACA,-0.118
4,AACGAATG,0.416
5,CATTCGTA,0.416
6,AGTACGAG,0.428
7,AAAATACG,0.346
8,AGTTTGGA,-0.014
9,AGTCGTAA,0.379
10,AGACGAAC,0.29
11,CCTTGCGA,-0.195
12,GCCCCTCC,-0.0822
13,ATGACTCA,0.029
14,ATTGCTGG,-0.0945
15,ACAAGCTC,-0.0437
16,AGTATACC,0.124
17,AAAACCAC,-0.0422
18,GGCTGATA,-0.0951
19,ATTGGGAC,-0.218
20,CGGAACGA,0.468
21,ATACGTAA,0.334
22,CATAGTAC,0.0276

row,Sequence,PBM E-score
1,GGGTTTAC,0.144
2,TGTTTAAA,0.0234
3,CGTTCGAA,0.221
4,AGTTTTCA,-0.0402
5,CCGTATAC,0.475
6,ACGAAACA,0.339
7,GAAGGCGC,-0.132
8,CAAACGAG,0.484
9,AAGTCGTA,0.416
10,ACGTACAA,0.309
11,ACGTTTTG,-0.0436
12,ATCGATCG,0.136
13,CTGTTTAA,0.0306
14,GGCTATAC,0.299
15,ATCGTTGG,0.0354
16,AGCAAGTC,-0.148
17,ACGTACCC,0.203
18,CGCATTTA,0.0301
19,CAACGGGG,-0.0318
20,ACCGTATC,0.345
21,CACGATGC,0.0841
22,AGACCCAT,-0.186

row,Sequence,PBM E-score
1,CCTGTAAA,-0.0269
2,ATTAACGC,0.143
3,ACATACGC,0.281
4,CCGTGGCC,-0.206
5,ACTCGTTG,0.198
6,ACGACGCC,0.306
7,TAATCTCA,-0.058
8,GGTGTCAA,-0.169
9,TAACTCAA,-0.0155
10,AGCCGTGG,-0.17
11,CGATCGTC,0.128
12,GTCCACAA,-0.215
13,AACGAGCA,0.444
14,ATCATCTG,-0.129
15,GCGAACGC,0.158
16,AAAAACGG,0.117
17,CACGAAAC,0.0525
18,GCACCGAA,0.0996
19,ACTCGTGC,0.0738
20,ACGTATAC,0.445
21,ACTGAACG,0.395
22,ACGAGGCT,0.406

row,Sequence,PBM E-score
1,ACAGCGCT,0.128
2,GCTCGTCC,-0.249
3,CTACGATC,0.288
4,CTACGACA,0.311
5,CGTTTATC,0.425
6,GGACGAGA,-0.00291
7,ACCGACGT,0.238
8,CCTATAGC,-0.286
9,ACGTACCA,0.255
10,GACCAATC,-0.117
11,CAAAACGA,0.31
12,GGAACGCA,0.174
13,ACGTATCG,0.22
14,GTGGTTGA,-0.0855
15,CGTTTAAA,0.47
16,GCAGTATA,0.219
17,CCAACCCA,-0.236
18,TGGCGTAA,0.0743
19,AAATGAAC,0.118
20,AAAAAACG,0.186
21,AACGCTGA,0.0761
22,GTACGATA,0.445
